# This is a sample that favours compounds with a hit; in the whole collection about 2.5% have one here.
# GRK2 inh: compounds blocking aptamer binding on GRK2 – biochemical, human GRK2, bead flow cytometry, HTS, primary screen; AID 488847, 2010; Beta-adrenergic receptor kinase 1 (Homo sapiens), P25098; FAM-aptamer displacement from GRK2; inhibition of aptamer binding, % at 10 µM; 0.59% of 330,000 active;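 active = inhibition of aptamer binding above 40%, roughly 3 SD of noise, on plates passing a quality check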;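 also: median bead fluorescence of bound FAM aptamer so fluorescent compounds give negative values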
# MEKK2 mut-MEK5: MEK5 binding signal on mutant MEKK2 PB1, primary screen, biochemical, multiplex bead flow cytometry, Alexa488-MEK5; Alexa488-MEK5 binding to MEKK2 mutant; percent response, % at 10 µM; 0.35% of 290,000 active; AID 1530, 2009; in the data active = percent response above about 24%, passing the limit was not always enough
# MEKK2 WT-MEK5: modulators of MEK5 binding to wildtype MEKK2, primary screen, biochemical, multiplex bead flow cytometry, Alexa488-MEK5; Alexa488-MEK5 binding to MEKK2 WT; actives lie on both sides; binding response (% of control), % at 10 µM; 1.1% of 290,000 active; in the data active = binding response below about 67% or above about 130%
# MEKK3 PB1 HTS: modulators of MEKK3-MEK5 PB1 binding, primary screen, biochemical, wildtype MEKK3, multiplex bead flow cytometry, Alexa488-MEK5. Mitogen-activated protein kinase kinase kinase 3 (Homo sapiens), Q99759. bead-based flow cytometry, Alexa488-MEK5 binding to MEKK3; actives lie on both sides; 0 = blocked by unlabeled MEK5, 100 = vehicle. binding response (% of control), % at 10 µM. 1.4% of 290,000 active;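 active = binding response more than 3 SD above or below the average of its plate-row segment, actives on both sides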;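 also: Alexa488 bead fluorescence after subtracting the streptavidin-only scavenger bead signal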
# Target sequence (Q99759 whole entry, looked up): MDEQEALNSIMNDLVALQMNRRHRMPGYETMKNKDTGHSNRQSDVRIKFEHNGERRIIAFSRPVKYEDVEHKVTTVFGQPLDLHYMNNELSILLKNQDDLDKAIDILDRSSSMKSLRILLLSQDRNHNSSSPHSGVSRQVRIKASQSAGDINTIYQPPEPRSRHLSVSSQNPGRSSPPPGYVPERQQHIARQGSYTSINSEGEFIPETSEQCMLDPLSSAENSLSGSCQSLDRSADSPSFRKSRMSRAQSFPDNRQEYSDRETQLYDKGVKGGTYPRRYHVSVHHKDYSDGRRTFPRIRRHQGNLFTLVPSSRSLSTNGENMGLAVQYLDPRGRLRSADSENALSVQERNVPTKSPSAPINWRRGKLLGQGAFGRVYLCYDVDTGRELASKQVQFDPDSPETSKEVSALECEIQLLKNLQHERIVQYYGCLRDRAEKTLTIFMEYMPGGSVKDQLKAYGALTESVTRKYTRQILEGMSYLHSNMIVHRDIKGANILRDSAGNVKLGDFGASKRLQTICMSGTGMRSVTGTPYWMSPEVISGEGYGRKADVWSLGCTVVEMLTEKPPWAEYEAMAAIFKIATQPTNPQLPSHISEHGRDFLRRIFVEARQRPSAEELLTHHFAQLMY
# MEKK2wt confirm: modulators of MEK5 binding to wildtype MEKK2, confirmation, biochemical, single concentration, multiplex bead flow cytometry; binding response (% of control), % at 10 µM; shares compounds with MEKK3 PB1 HTS; AID 1892, 2009; Alexa488-MEK5 binding to MEKK2 WT; actives lie on both sides; 2.4% of 5,900 active; in the data active = binding response below about 16% or above about 210%; inactive = in between
# MEKK2mut-MEK5: mutant MEKK2 PB1-MEK5 binding signal retest – biochemical, single concentration, multiplex bead flow cytometry, confirmation. shares compounds with MEKK3 PB1 HTS. Alexa488-MEK5 binding to MEKK2 mutant. percent response, % at 10 µM. 2% of 5,900 active. AID 1893, 2009; in the data active = percent response mostly above about 71%, no sharp cut-off; inactive = mostly below about 38%;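 also: higher means compound restores mutant binding toward wildtype level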
# MEKK3 confirm: MEKK3 wild-type PB1 binding to MEK5, inhibitors, confirmation, biochemical, bead multiplex flow cytometry, single concentration, wildtype; shares compounds with MEKK3 PB1 HTS; Alexa488-MEK5 binding to MEKK3; stronger effect = lower value; binding response (% of control), % at 10 µM; 1.8% of 5,900 active;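 active = binding response below 72% of control, or above a set upper limit, though filed actives all read lower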;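 also: 100% = DMSO only wells and 0% = binding blocked by excess unlabeled MEK5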
# * = called active by the depositor; / = not tested or not shown; ! = not active in a repeat; [ ] = another dose, or the depositor's remark.
SMILES,GRK2 inh,MEKK2 mut-MEK5,MEKK2 WT-MEK5,MEKK3 PB1 HTS,MEKK2wt confirm,MEKK2mut-MEK5,MEKK3 confirm
CCc1ccc(-c2nc(CN3CCC(C(=O)NCCN(CC)c4ccccc4)CC3)c(C)o2)cc1,0.0,15.0,184.0*,104.0,148.0,20.0,106.0
COc1cccc(C2NC(=O)CCC2[N+](=O)[O-])c1 (stereo not drawn),0.0,5.0,107.0,105.0,/,/,/
COc1cc(C(Nc2ccc(S(=O)(=O)NCC3CCCO3)cc2)C(=O)NC(C)(C)C)cc(OC)c1OC (stereo not drawn),1.0,30.0,121.0,129.0*,102.0,1.0,99.0
N=c1scc(-c2ccccc2)n1/N=C/c1ccco1,1.0,55.0*,108.0,103.0,87.0,-2.0,95.0
O=c1cc(N2CCN(c3ccccc3F)CC2)[nH]c(=O)n1-c1ccc(Br)cc1,9.0,13.0,109.0,104.0,/,/,/
O=C(NCCCN1CCOCC1)c1ccc(Cl)cc1[N+](=O)[O-],2.0,-6.0,107.0,108.0,/,/,/
O=C(NC12CC3CC(CC(C3)C1)C2)C1CC(=O)N(c2ccc(Br)cc2)C1 (stereo not drawn),2.0,9.0,101.0,104.0,/,/,/
COc1ccc(CCN2C(=O)CCC2(C)C(=O)NC2CCCC2)cc1OC (stereo not drawn),0.0,-16.0,45.0*[inhibitor],35.0*[inhibitor],101.0,-1.0,100.0
CC(=O)c1ccc(-c2ccccc2OC(F)(F)F)o1,0.0,-22.0,61.0,49.0*[inhibitor],100.0,-9.0,98.0
O=C(CSc1ccc2nnc(-c3cccc(F)c3)n2n1)NCC1CCCO1 (stereo not drawn),0.0,7.0,111.0,107.0,/,/,/
CSc1nc(NCCCN(C)C)c2c3c(sc2n1)CN(C)CC3,0.0,30.0*,138.0*,100.0,120.0,34.0,106.0
Clc1ccc(CN2CCC(Cc3ccccc3)CC2)cc1,1.0,59.0*,199.0*,103.0,117.0,9.0,107.0
O=C(NCCc1ccc2c(c1)OCO2)C1CCN(S(=O)(=O)c2ccc(Cl)cc2)CC1,2.0,2.0,103.0,101.0,/,/,/
CCOC(=O)Cn1c(=O)oc2ccc(C)cc21,0.0,-1.0,99.0,95.0,/,/,/
COCCN(C(=O)CCC(=O)Nc1ccccn1)C(C(=O)NC(C)C)c1ccc(Cl)cc1 (stereo not drawn),1.0,0.0,102.0,100.0,/,/,/
Cc1nc2ccccc2c(=O)n1NC(=O)c1ccc(C(C)(C)C)cc1,2.0,3.0,99.0,104.0,/,/,/
O=C(Cc1cc(=O)[nH]c(=O)[nH]1)NCc1ccc(Cl)cc1,0.0,-5.0,95.0,102.0,/,/,/
O=C(CN1CCN(c2ccccc2Cl)CC1)NC1CCCc2ccccc21 (stereo not drawn),5.0,1.0,106.0,129.0*,102.0,-9.0,96.0
O=C(Cn1c2c(c(=O)n3ncnc13)CCC2)N/N=C/c1ccc(Cl)cc1,3.0,-19.0,54.0,48.0*[inhibitor],97.0,-2.0,97.0
CC(=O)Nc1ccc(OCC(O)Cn2c3ccccc3c3ccccc32)cc1 (stereo not drawn),2.0,2.0,120.0,176.0*,-6.0*[inhibitor],-3.0,84.0
CC(C)(C)c1cc(C(=O)NC2CC2)n(Cc2ccc(F)cc2)n1,1.0,24.0,116.0,131.0*,100.0,1.0,104.0
CC1(C)CC2(CCCN(C(=S)Nc3ccccc3)C2)CCO1 (stereo not drawn),3.0,24.0,121.0,128.0*,103.0,-5.0,104.0
S=C(NC1CCCCC1)N(CCc1ccccc1)CCc1ccccc1,7.0,51.0*,125.0,107.0,108.0,0.0,101.0
CC(C)(C)C1CCC2(CC1)C(Nc1cccc(C(F)(F)F)c1)=NC(=S)N2CC#N (stereo not drawn),0.0,-18.0,3.0*[inhibitor],2.0*[inhibitor],99.0,-1.0,98.0
Cc1nnc(SCC(=O)N(C(C)C)C(C)C)[nH]c1=O,0.0,2.0,88.0,98.0,/,/,/
SMILES,GRK2 inh,MEKK2 mut-MEK5,MEKK2 WT-MEK5,MEKK3 PB1 HTS,MEKK2wt confirm,MEKK2mut-MEK5,MEKK3 confirm
Cc1ccc2[nH]c3c(N4CCc5ccccc5C4)ncnc3c2c1,0.0,15.0,139.0,95.0,/,/,/
O=C(/C=C/c1ccccc1)NCC(=O)N/N=C\c1cccnc1,4.0,-1.0,106.0,115.0,/,/,/
Cc1ccc(-c2noc(-c3ccccc3C(=O)N3CCCC3)n2)cc1,0.0,1.0,105.0,99.0,/,/,/
O=C(NCCN1CCN(C(=O)c2c(F)cccc2F)CC1)C(=O)Nc1ccc(Cl)cc1,0.0,4.0,99.0,95.0,/,/,/
NS(=O)(=O)c1ccc(NC(=O)c2c(F)cccc2Cl)cc1,0.0,26.0,130.0,131.0*,106.0,-4.0,104.0
O=C(CSc1ccc(-c2nc3ccccc3[nH]2)cn1)Nc1ccc(S(=O)(=O)NC2CC2)cc1,0.0,1.0,112.0,165.0*,102.0,0.0,98.0
CCN(C(=O)c1cn(C)c(=O)c2cc(OC)c(OC)cc12)c1cc(C)ccc1C,0.0,-9.0,-2.0*[inhibitor],1.0*[inhibitor],98.0,-5.0,102.0
Cc1ccc2cc(C#N)c(N3CCCN(C(=S)NCCCN(C)C)CC3)nc2c1,0.0,15.0,117.0,99.0,/,/,/
O=C(Cn1c(COc2ccc(Cl)cc2)nc2ccccc21)NCC(F)(F)F,1.0,29.0,118.0,108.0,/,/,/
O=S(=O)(Nc1ccc(N2CCCCC2)cc1)c1ccccc1F,0.0,4.0,100.0,101.0,/,/,/
CCOc1ccc(CN(C)CC(=O)NNC(=O)c2ccc(Cl)cc2)cc1OC,0.0,-1.0,98.0,128.0*,100.0,-7.0,97.0
O=C(CN1CCC(C(=O)c2ccc(F)cc2)CC1)Nc1ccc(F)cc1,0.0,2.0,66.0,46.0*[inhibitor],99.0,-4.0,101.0
COC(=O)c1c(C)oc(C)c1S(=O)(=O)N1CCCCC1,3.0,6.0,102.0,108.0,/,/,/
CCN1CCN(Cc2ccc(NC(=O)c3cc(NC(=O)C4=NN(c5ccccc5)C(=O)C4)cc(OC)c3)cc2C(F)(F)F)CC1,0.0,5.0,96.0,93.0,/,/,/
Cc1c(NS(=O)(=O)c2ccccc2)c(=O)n(-c2ccccc2)n1C,2.0,7.0,124.0,126.0*,92.0,-8.0,97.0
Fc1ccc(NC(=S)Nc2ccc3nccnc3c2)cc1,0.0,1.0,118.0,130.0*,101.0,-5.0,101.0
COc1ccc([N+](=O)[O-])cc1NC(=O)CSc1nc(C)cc(C)n1,3.0,-1.0,106.0,108.0,/,/,/
CCNc1nc(N)nc(Oc2ccc(OCc3ccccc3)nn2)n1,1.0,3.0,104.0,96.0,/,/,/

# Compound activity deposited in PubChem BioAssay by NMMLSC.
